Screening data: PubChem BioAssay, National Center for Advancing Translational Sciences (NCATS)
ClpP mod – qHTS Assay for Activators of ClpP. purified B. subtilis ClpP, FRET peptide cleavage, 20 min. Potency, µM (highest dose often 57.5 µM), inactives show at the top dose activity change, negative = active. 340,000 compounds, 1.9% hits; active = well fitted falling curve with a large enough effect; inconclusive = small, poorly fitted or top-dose-only effect; inactive = no such curve, though single readings can be large or run the other way; also: potency is read from the fitted curve at half-maximal effect; the source files actives as falling curves though it sought activators and does not explain the sign; nearly all actives have a fitted effect of over 65% in size
Target sequence (P80244 whole entry, looked up): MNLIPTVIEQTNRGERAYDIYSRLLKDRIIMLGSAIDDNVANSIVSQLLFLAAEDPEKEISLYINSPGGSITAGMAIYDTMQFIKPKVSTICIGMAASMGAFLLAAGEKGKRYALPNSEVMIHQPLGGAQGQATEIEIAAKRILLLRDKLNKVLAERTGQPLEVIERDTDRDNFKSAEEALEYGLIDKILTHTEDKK
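Buffer: 100 mM Tris/HCl pH8, 100 mM KCl, 0.05% low protease BSA, 2.5% glycerol, 0.01% Tween-20. ClpP 10 microg/mL final; 20 min RT; delta FRET normalized to ADEP and DMSO controls.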
p53 reactivator – restores transcriptional activity of mutant p53; H1299 p53-A138V BP100-luciferase reporter, luminescence, 24 h; Potency, µM (doses to about 92.2 µM), without a hit: at the top dose activity change, positive = activation, hits mostly activators; 320,000 compounds, 0.063% hits; also: potency is read from the fitted curve at half-maximal effect; % of control where 0% means no effect; nearly all actives have a fitted effect of over 45% in size
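H1299 (p53-null), stable ts p53-A138V + BP100-Luc; 1000 cells/well, Opti-MEM/10% FBS; cpd 4 pt, 1:5; 24 h, 37 deg C, 5% CO2; detection reagent 10 min RT; luminescence.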
GLP-1R inv ag – GLP-1 receptor (human) inverse agonism; P43220; Potency, µM (doses to about 38.3 µM), without a hit: top-dose activity change, negative = inhibition, actives largely listed as inhibitors; AID 624417; HEK293 GLP-1R CRE-luciferase, luminescence, 24 h; GLP-1R form is constitutively active; 410,000 compounds, 1.6% hits; also: potency is read from the fitted curve at half-maximal effect; % is scaled to controls: 0 for no effect and ±100 for the full control effect; nearly all actives have a fitted effect of over 55% in size
Target sequence (P43220 whole entry, looked up): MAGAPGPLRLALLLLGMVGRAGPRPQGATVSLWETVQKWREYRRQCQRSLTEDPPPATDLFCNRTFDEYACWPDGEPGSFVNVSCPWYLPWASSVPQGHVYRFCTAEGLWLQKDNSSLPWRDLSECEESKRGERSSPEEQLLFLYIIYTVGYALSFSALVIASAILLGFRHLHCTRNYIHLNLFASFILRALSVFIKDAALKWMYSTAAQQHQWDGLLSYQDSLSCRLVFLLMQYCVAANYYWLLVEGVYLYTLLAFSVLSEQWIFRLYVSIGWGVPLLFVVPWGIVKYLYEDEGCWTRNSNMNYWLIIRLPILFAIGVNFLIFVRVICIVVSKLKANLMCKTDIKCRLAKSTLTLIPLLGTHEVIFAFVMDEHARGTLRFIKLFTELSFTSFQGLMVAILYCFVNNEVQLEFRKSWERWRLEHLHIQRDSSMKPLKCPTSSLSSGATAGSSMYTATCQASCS
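GLP-1R inverse agonism mode: basal reporter luminescence in engineered HEK293 cells measured after one day of compound exposure at 37 deg C, with a 12 min room-temperature detection step.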
GLP1R ag – activates the human GLP-1 receptor. HEK293 GLP-1R CRE-luciferase, luminescence, 4-6 h; cells express a hypersensitive GLP-1R form. Potency, µM (doses to about 45.6 µM), without a hit: at the highest dose activation, most hits filed as activators. 380,000 compounds, 0.007% hits. AID 624172; also: potency is read from the fitted curve at half-maximal effect; % of control where 0% means no effect
LDHA block – LDHA (human) enzyme inhibition; activity change, % (values are at about 110 or 230 µM); purified LDHA, NADH/diaphorase-resazurin fluorescence; hits give low values; 480,000 compounds, 0.15% hits; in the data active = activity change below about -30%; inconclusive = mostly about -25% to -30%;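 also: plate controls were DMSO wells for no effect and wells without enzyme for full effect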
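Resorufin fluorescence (ex540/em590), read at 0 and 20 min after diaphorase/resazurin addition, reports the NADH left after a 5 min room-temperature reaction of 2 nM human LDH5 with 0.06 mM NADH and 0.2 mM pyruvate.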
HEK293 tox – cytotoxicity in counter-screen for GLP-1R inverse agonists; HEK293 cAMP-luciferase reporter cells, luminescence, 24 h; Potency, µM (series often up to 38.3 µM), inactives show top-dose activity change, negative = inhibition, usual class: inhibitors; 410,000 compounds, 0.13% hits; AID 624418;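 also: loss of luciferase light is scored as toxicity; potency is read from the fitted curve at half-maximal effect; % is scaled to controls: 0 for no effect and ±100 for the full control effect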
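1536-well qHTS counterscreen of the MLSMR; 200 cells/uL, 12 h pre-incubation, 23 nL cpd, 24 h at 37 deg C 5% CO2, luciferase detection reagent, 12 min RT, luminescence. Inhibition = undesired.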
An asterisk follows results filed as active. Compounds with a hit are over-represented: about 2.9% of the library has one in this group of screens. Unless noted, calls follow the shape of the dose curve; as a rule, active = well fitted curve in the direction sought with a large enough effect; inconclusive = small, poorly fitted or top-dose-only effect, or another doubt; inactive = no such curve, though single readings can be large; an effect the other way counts as inactive or inconclusive.

What do the screens show for `COc1ccc(CC(N)c2csc(Nc3ncccn3)n2)cc1` (stereo not drawn)?
ClpP mod: 3%; GLP-1R inv ag: inconclusive; GLP1R ag: -4%; LDHA block: -5; HEK293 tox: inconclusive

What do the screens show for `O=C(c1ccc(N2CC3CC(C2)c2cccc(=O)n2C3)c([N+](=O)[O-])c1)N1CCCCC1` (stereo not drawn)?
ClpP mod: 3%; p53 reactivator: 4%; GLP-1R inv ag: -14%; GLP1R ag: -3%; LDHA block: -6; HEK293 tox: inconclusive

What do the screens show for `O=c1c2ccccc2nc(N2CCCC2)n1-c1ccccc1`?
ClpP mod: 4%; p53 reactivator: -1%; GLP-1R inv ag: 3.2µM*; GLP1R ag: 15%; LDHA block: -1; HEK293 tox: -9%

What do the screens show for `O=C1CC=C2C3CC4N(CCC45c4cc(O)c(O)cc4N1C25)CC3=CCBr` (stereo not drawn)?
ClpP mod: 35µM*; GLP-1R inv ag: -20%; GLP1R ag: -6%; LDHA block: 37; HEK293 tox: -25%

What do the screens show for `Cn1cc(/C=N/n2cnc3scc(-c4ccccc4)c3c2=O)c2ccccc21`?
ClpP mod: -18%; p53 reactivator: 0%; GLP-1R inv ag: 5µM*; GLP1R ag: -8%; LDHA block: -5; HEK293 tox: inconclusive

How did Cc1ccc(OCC(=O)N2CCN(C3CCC(c4ccccc4)CC3)CC2)cc1 (stereo not drawn) do in these assays?
p53 reactivator: 0%; GLP-1R inv ag: 11µM*; GLP1R ag: 9%; LDHA block: -6; HEK293 tox: 0%

How did O=C(COc1ccc2ccccc2c1)N1CCN(Cc2c[nH]c3ccccc23)CC1 do in these assays?
ClpP mod: -1%; p53 reactivator: 2%; GLP-1R inv ag: 11µM*; GLP1R ag: -2%; LDHA block: -21; HEK293 tox: -32%

What do the screens show for `C=C1C(=O)OC2CC1C(O)CC(C)=CCCC(C)=CC(O)CC2C` (stereo not drawn)?
ClpP mod: -1%; GLP-1R inv ag: 2.2µM*; GLP1R ag: -12%; LDHA block: 0; HEK293 tox: inconclusive

How did CCCCCCn1c(O)c(C=NC2CCCCC2N)c(=O)[nH]c1=O (stereo not drawn) do in these assays?
ClpP mod: -3%; p53 reactivator: -2%; GLP-1R inv ag: 0%; GLP1R ag: 3%; LDHA block: 4; HEK293 tox: 6%

Results for COc1ccc(N(C)S(=O)(=O)c2cccc(C(=O)Nc3nc4ccccc4[nH]3)c2)cc1 ?
ClpP mod: 28µM*; p53 reactivator: -4%; GLP-1R inv ag: inconclusive; GLP1R ag: -9%; LDHA block: -5; HEK293 tox: inconclusive

What do the screens show for `O=c1c2ccccc2sn1-c1ccc(Cl)cc1`?
ClpP mod: 0%; GLP-1R inv ag: inconclusive; GLP1R ag: -3%; LDHA block: -52*; HEK293 tox: -7%

How did NC(=O)CN1CC(c2ccccc2)CC1=O (stereo not drawn) do in these assays?
ClpP mod: -1%; p53 reactivator: -16%; GLP-1R inv ag: 13%; GLP1R ag: -10%; LDHA block: -2; HEK293 tox: -17%

Results for Cc1ccc(S(=O)(=O)Oc2ccccc2C=C2C(=O)N(C)C(=O)N(C)C2=O)cc1 ?
ClpP mod: -4%; GLP-1R inv ag: inconclusive; GLP1R ag: -10%; LDHA block: -14; HEK293 tox: -6%

Results for CCC(C)NCCOc1ccc(C(C)(C)c2ccccc2)cc1 (stereo not drawn) ?
p53 reactivator: -4%; GLP-1R inv ag: 5µM*; GLP1R ag: 9%; LDHA block: -12; HEK293 tox: inconclusive

How did O=C(COc1ccc(Br)cc1)N1CCN(Cc2c[nH]c3ccccc23)CC1 do in these assays?
ClpP mod: 2%; p53 reactivator: 1%; GLP-1R inv ag: inconclusive; GLP1R ag: 8%; LDHA block: -11; HEK293 tox: -26%

What do the screens show for `O=C1NC(=O)N(c2ccc3c(c2)OCO3)C(=O)/C1=C/c1cccs1`?
p53 reactivator: -4%; GLP-1R inv ag: 13%; GLP1R ag: 2%; LDHA block: -6; HEK293 tox: 2%

How did Oc1cc2c(cc1O)[C@H]1c3ccc(O)c(O)c3OC[C@@]1(O)C2 do in these assays?
p53 reactivator: -6%; GLP-1R inv ag: -20%; GLP1R ag: 3%; LDHA block: 6; HEK293 tox: inconclusive

What do the screens show for `Fc1cccc(-c2ccc3c(c2)CN(c2cccc(Cl)c2)Cc2cnnn2-3)c1`?
ClpP mod: 32µM*; GLP-1R inv ag: 26%; GLP1R ag: -1%; LDHA block: -16; HEK293 tox: -3%

Results for CCOC(=O)C1(c2ccccc2)CCN(CCC(=O)Nc2ccc(OC)cc2)CC1 ?
ClpP mod: -7%; GLP-1R inv ag: inconclusive; GLP1R ag: 12%; LDHA block: -1; HEK293 tox: -22%

What do the screens show for `CN(C)CC(C(=O)Cc1ccccc1)c1ccccc1` (stereo not drawn)?
GLP-1R inv ag: 5µM*; GLP1R ag: -8%; LDHA block: -1; HEK293 tox: inconclusive

How did CCC(c1nnnn1-c1ccc2c(c1)OCCO2)N1CCC2(CC1)C(=O)NCN2c1ccccc1 (stereo not drawn) do in these assays?
ClpP mod: -1%; GLP-1R inv ag: -7%; GLP1R ag: 28%; LDHA block: -10; HEK293 tox: 2%

What do the screens show for `COC(=O)Nc1nc2ccccc2[nH]1`?
ClpP mod: -2%; GLP-1R inv ag: 1%; GLP1R ag: -2%; LDHA block: -3; HEK293 tox: -32%

What do the screens show for `Cc1ccc(CN2CCCN(Cc3ccc(Cl)cc3)S2(=O)=O)cc1`?
p53 reactivator: 11%; GLP-1R inv ag: inconclusive; GLP1R ag: 4%; LDHA block: -9; HEK293 tox: 3%

What do the screens show for `Cc1ccc(-n2sc3ccccc3c2=O)cc1`?
ClpP mod: 1%; p53 reactivator: -31%; GLP-1R inv ag: inconclusive; GLP1R ag: -3%; LDHA block: -35*; HEK293 tox: 10µM*
